Shown are actives, neighbours in structure and some others; about 28% of the full set was active somewhere.
Pyk2 oligo antag = antagonists of Pyk2 self-association, primary screen, Q293 cells, FERM NanoBiT luminescence, HTS | Protein-tyrosine kinase 2-beta (Homo sapiens), Q14289 | active compounds read low | z-score (the deposit names both 25 µM and 10 µM) | 0.83% of 99,000 active;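 active = Z-score of -3 or lower, scaled per plate to the spread of control and sample wells; inactive = z-score above -3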;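 also: negative z-score means lost luminescence so less FERM oligomerization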
CYP2C19 act = human CYP2C19 activators, primary screen, biochemical, luminescence; activation factor at 5 µM; Cytochrome P450 2C19 (Homo sapiens), P33261; recombinant CYP2C19, luciferin-H EGE luminescence; active compounds read high; 0 = fully inhibited enzyme, 1 = untreated enzyme; 96,000 tested, under 10 active;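 active = activation factor of at least 2 at 5 µM in the primary screen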;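 also: 0 = wells with 2.5 mM tranylcypromine and 1 = vehicle-only wells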
Target sequence (P33261 whole entry, looked up): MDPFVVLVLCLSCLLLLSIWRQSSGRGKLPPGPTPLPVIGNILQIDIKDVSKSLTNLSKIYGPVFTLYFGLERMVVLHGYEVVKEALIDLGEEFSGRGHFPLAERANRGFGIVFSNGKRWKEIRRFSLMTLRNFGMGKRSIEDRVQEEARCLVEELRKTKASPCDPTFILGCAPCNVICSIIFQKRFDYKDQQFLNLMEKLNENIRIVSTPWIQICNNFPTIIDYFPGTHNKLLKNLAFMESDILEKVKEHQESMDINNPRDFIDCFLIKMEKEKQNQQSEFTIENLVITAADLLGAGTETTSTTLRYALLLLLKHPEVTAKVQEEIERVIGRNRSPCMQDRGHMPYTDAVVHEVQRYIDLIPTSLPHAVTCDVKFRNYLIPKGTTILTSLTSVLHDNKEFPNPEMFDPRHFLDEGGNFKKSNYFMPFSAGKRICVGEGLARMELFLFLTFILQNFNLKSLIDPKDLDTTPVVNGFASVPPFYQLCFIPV
CYP2C19 inhib = blockers of cytochrome P450 2C19 activity – biochemical, luminescence, ADME assay, primary screen; CYP2C19 Supersomes, luciferin-H EGE luminescence, 30 min; inhibition, % at 5 µM; 21% of 96,000 active; AID 778, 2007;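 active = CYP2C19 inhibition above a set limit at 5 µM in the primary screen, cut at about 50% in these data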;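 also: plate controls were negative control wells for no effect and 2.5 mM tranylcypromine positive control for full effect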
CYP2C9 inh = blockers of cytochrome P450 2C9 activity – biochemical, luminescence, ADME assay, primary screen. inhibition, % at 5 µM. P11712. 20% of 96,000 active. CYP2C9 Supersomes, luciferin-H conversion;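 active = blocking of liver enzyme CYP2C9 beyond about 50% at 5 µM, limit read from the data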
CYP2C9 activ = human CYP2C9 activators, primary screen, biochemical, luminescence; recombinant CYP2C9, luciferin-H conversion; active compounds read high; factor 1 = untreated enzyme, 0 = blocked; Cytochrome P450 2C9 (Homo sapiens), P11712; 1.4% of 96,000 active; activation factor at 5 µM;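 active = activation factor of 2 or more for CYP2C9 at a 5 µM dose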;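 also: 0 = sulfaphenazole-blocked wells and 1 = vehicle-only wells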
Numbers without * were called inactive; . = no result shown.

SMILES	Pyk2 oligo antag	CYP2C19 act	CYP2C19 inhib	CYP2C9 inh	CYP2C9 activ
O=C(CN1c2ccccc2Sc2ccccc21)NNC(=S)Nc1ccc(Cl)cc1Cl	-1.7	1	-1	80*	0.2
O=C(CC1Oc2ccccc2NC1=O)NCCc1ccccc1 (stereo not drawn)	.	0.6	42	-75	1.7
CCOC(=O)c1cccc(NC2c3ccccc3C(=O)N2Cc2ccco2)c1 (stereo not drawn)	.	0.6	39	44	0.6
COc1ccc(NC(=O)[C@@H]2[C@@H]3C(=O)N(C4CCCCC4)C(=O)[C@@H]3C3c4ccccc4C=CN32)cc1 (stereo partly drawn)	-0.33	0.5	46	57*	0.4
COc1ccc(NC(=O)c2ccc(CN(c3cc(Cl)ccc3C)S(=O)(=O)c3ccccc3)cc2)cc1OC	-0.75	0.8	24	66*	0.3
Clc1c(CSc2nc3ccccc3o2)nc2ccccn12	0.27	0	98*	-1	1
CCCC(OC(=O)CC1Sc2ccccc2NC1=O)C(=O)NCc1ccco1 (stereo not drawn)	-0.72	0.7	28	33	0.7
CCc1ccccc1NC(=O)CSC1=C(C#N)C(c2ccc3c(c2)OCO3)C2=C(CCCC2=O)N1 (stereo not drawn)	-0.08	0.5	51*	80*	0.2
C/C(=N/N1CCN(c2ccccn2)CC1)c1ccc([N+](=O)[O-])cc1	0.27	1	0	-7	1.1
COc1cc([N+](=O)[O-])ccc1N/C=C/C(=O)c1cccs1	0.29	0.8	24	17	0.8
COc1cc(C)c(C)cc1S(=O)(=O)N1CCN(Cc2ccc3c(c2)OCO3)CC1	-1.2	0.4	62*	-2	1
CC(=O)Nc1ccc(S(=O)(=O)N2CCCN(S(=O)(=O)c3ccc(C)cc3)CC2)cc1	-0.17	0.7	29	43	0.6
Cc1ccc(N2C(=O)C(c3c(C)[nH]n(-c4ccccc4)c3=O)(C(F)(F)F)C3=C2CC(C)(C)CC3=O)cc1 (stereo not drawn)	-0.68	0.6	37	41	0.6
Cc1nn(-c2ccccc2)c2sc(C(=O)O)cc12	0.47	1	-3	-16	1.2
CC(=O)Nc1ccc(-c2cc(NC(C)=O)n(-c3ccccc3)n2)cc1	-0.55	0.7	29	19	0.8
CC(C)COC(=O)c1ccc2c(c1O)C(=O)c1ccccc1C2=O	0.32	1.4	-36	36	0.6
CCCOC(=O)c1ccc(NS(=O)(=O)c2cccs2)cc1	-1.9	1.1	-14	100*	0
COc1ccc(S(=O)(=O)Nc2cccc(/C=C/C(=O)O)c2)cc1	0.36	.	.	.	.
CCOC(=O)c1c(-c2ccccc2)nc2ccccn12	-0.7	1	-1	14	0.9
c1ccc(COCCN2CCN(CCOCc3ccccc3)CC2)cc1	-0.01	0.4	57*	0	1
O=C(CSc1cccc2cccnc12)NCc1ccco1	1.8	0.9	6	-47	1.5
O=C(CN1C(=O)C2CC=CCC2C1=O)NCC1COc2ccccc2O1 (stereo not drawn)	0.12	0.6	36	15	0.9
COc1ccc(NC(=O)Cn2c(=O)sc3ccccc32)c(OC)c1	.	0.1	90*	50	0.5
Cc1nc2sc(C(c3ccccc3)N3CCN(c4ccccc4F)CC3)c(O)n2n1 (stereo not drawn)	-1.6	0.3	66*	50	0.5
Cc1nn(Cc2cccc(C(=O)Nc3ccn(Cc4c(F)c(F)cc(F)c4F)n3)c2)c(C)c1[N+](=O)[O-]	-1.1	0.1	86*	93*	0.1
O=C(CC1C(=O)N(c2ccccc2)C(=O)N1C1CCCCC1)Nc1ccccc1 (stereo not drawn)	-1.2	0.5	52*	18	0.8
COc1cc(OC)c2c(C)c(Cl)c(=O)oc2c1	-0.25	1	4	-10	1.1
O=C(c1ccccc1)c1cc(-c2ccccc2)on1	0.09	0.5	51*	-13	1.1

Screening results as filed in PubChem.
